Hit rate of the full screen: of about 310,000 compounds, about 17,000 (5.5%) were called active. Inconclusive results (about 11%) are left out. The entries come from a sample that favours actives as a whole. A number with no mark means an inactive call. Calls come from the whole dose curve; as a rule, active = well fitted inhibition curve with a large enough effect; inconclusive = small, poorly fitted or top-dose-only effect, or effect the other way; inactive = no such curve, though single readings can be large or run the other way.
molecular target: Nuclear receptor ROR-gamma (Mus musculus) (UniProt P51450); assay: qHTS for inhibitors of ROR gamma transcriptional activity; conditions: Drosophila S2 Gal4-RORgamma UAS-luciferase reporter, 20 h; series mostly up to 53.6 µM; activity change, negative = inhibition: at the top concentration; note: nearly all actives have a fitted effect of over 60% in size
How it was run: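 Schneider cells (Drosophila), stable Gal4 DBD–ROR gamma + UAS-luc; 1 hr cmpd preincubation; Cu2+ induction 700 uM final; 20 hr ambient; luminescence.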
% is set by controls: 0 for no effect and ±100 for the full control effect; potency is the fitted concentration of half-maximal effect.

Sequence of Nuclear receptor ROR-gamma (Mus musculus) (P51450 whole entry, looked up, the tested form may be a part): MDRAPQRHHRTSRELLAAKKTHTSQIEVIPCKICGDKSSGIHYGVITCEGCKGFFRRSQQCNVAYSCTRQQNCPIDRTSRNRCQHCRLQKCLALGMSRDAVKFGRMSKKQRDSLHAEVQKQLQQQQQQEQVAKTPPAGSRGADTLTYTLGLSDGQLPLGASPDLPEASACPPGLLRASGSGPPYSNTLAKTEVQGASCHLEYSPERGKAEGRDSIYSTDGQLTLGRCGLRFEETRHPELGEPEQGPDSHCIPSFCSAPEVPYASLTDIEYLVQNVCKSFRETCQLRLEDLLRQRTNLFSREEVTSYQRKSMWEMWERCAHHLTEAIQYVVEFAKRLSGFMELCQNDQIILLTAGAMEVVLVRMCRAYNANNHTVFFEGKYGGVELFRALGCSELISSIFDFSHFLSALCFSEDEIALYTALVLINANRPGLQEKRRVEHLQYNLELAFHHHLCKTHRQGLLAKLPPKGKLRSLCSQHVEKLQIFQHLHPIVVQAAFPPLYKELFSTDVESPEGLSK

Point of comparison: `COc1ccnc2c1c(=O)n(Cc1cccc(F)c1)c(=O)n2C`, “activity change, negative = inhibition” value -8.83%. Against it:
- COc1cc2c(cc1OC)C(c1cccc([N+](=O)[O-])c1)=NCC2 — higher, 25.9%
- Cc1cc(=O)oc2c1ccc1ccccc12 — higher, 2.03%
- Cc1nc2cc3c(cc2s1)OCO3 — higher, 2.56%
- Brc1ccc2nc(N3CCCC3)sc2c1 — lower, -43.7%
- COc1ccc(-c2cc(=O)oc3cc(OC(C)C(=O)Nc4ccc(CN5CCOCC5)cc4)ccc23)cc1 (stereo not drawn) — higher, 37.1%
- Cc1ccc(N(C(=O)CNC(=O)c2ccco2)C(C(=O)NC2CCCC2)c2ccncc2)cc1 (stereo not drawn) — higher, 1.7%
- CCn1c(Cc2ccccc2)nnc1SCc1nc2ccccc2c(=O)[nH]1 — higher, 43.4%
- CN(C)S(=O)(=O)c1cc(NC(=O)CN2C(=O)NC3(CCCc4ccccc43)C2=O)ccc1Cl (stereo not drawn) — higher, 36.9%
- CC(C)=C(NC(=O)c1ccco1)C(=O)NCCc1nc2ccccc2[nH]1 — lower, -9.69%
- COc1ccc(-n2cnnc2SCC(=O)Nc2cccc(S(N)(=O)=O)c2)cc1 — lower, -9.16%
- CCN(CC)c1ccc(C(=O)NNC(=O)CCc2nc3ccccc3c(=O)[nH]2)cc1 — higher, 18.7%
- NS(=O)(=O)c1cccc(NC(=O)CSc2nc3ccccc3n2-c2ccccc2)c1 — higher, -0.215%
- CCCC(=O)N(CCc1ccccc1)Cc1nc2ccccc2c(=O)[nH]1 — higher, 15.3%
- COc1ccc(C2(C)NC(=O)N(CC(=O)c3ccc4c(c3)OCO4)C2=O)cc1 (stereo not drawn) — higher, -4.65%
- Cc1cc(C)c(S(=O)(=O)Nc2c(C)n(C)n(-c3ccccc3)c2=O)cc1[N+](=O)[O-] — higher, -8.36%
- Cc1cccc([C@@H]2[C@@H]3C(=O)N(Cc4ccccc4)C(=O)[C@@H]3[C@]3(C)C(=O)N(c4ccc(Br)cc4)C(=O)N23)c1 — higher, 21.2%
- O=C(N/N=C/c1cccc(Br)c1)c1ccc(N2CCCC2=O)cc1 — higher, -8.7%
- COCc1ccc(CN2CCC(Oc3ccc(C(=O)NCc4ccccn4)cc3)CC2)o1 — higher, -7.56%
- COc1ccc(NC(=O)C2CCN(S(=O)(=O)c3ccc4[nH]c(=O)oc4c3)CC2)c(OC)c1 — lower, -10.7%
- Cc1ccc(S(=O)(=O)N(CCCN(C)C)Cc2ccc3c(c2)OCO3)cc1 — higher, 0.598%
- CCCS(=O)(=O)Nc1ccc(-c2cn3c(n2)SCC3)cc1 — higher, 5.34%
- COc1cc(/C=N\NC(=O)c2nonc2N)c(OC)cc1Br — higher, -6.29%
- Cc1ccc(-c2ccc(/C=N/NC(=O)CN3CCOCC3)o2)cc1[N+](=O)[O-] — lower, -112%
- CC(C)CC(=O)N1CCN(Cc2cccc(Cl)c2)CC1 — lower, -20.8%
- O=c1[nH]n(-c2cccc(Cl)c2)c2ncccc12 — higher, 13.5%
- COc1ccc(Cl)cc1NS(=O)(=O)c1cccc(C(=O)NCC2CCCO2)c1 (stereo not drawn) — lower, -22.2%
- O=C(COc1ccc([N+](=O)[O-])cc1)Nc1cccc(C(=O)Nc2ccccc2C(=O)O)c1 — higher, 5.24%
- CCCOc1ccc(CNC(=O)C2CCN(c3nn4c(=O)cc(C)nc4s3)CC2)cc1 — higher, -8.37%
- Cc1cc(C(C)(C)C)n2nc(C)c(-c3ccccc3)c2n1 — the same, -8.83%
- Cc1cc(N2CCCC2)n2nc(C)c(-c3ccccc3)c2n1 — higher, 19%
- COc1ccc(-c2noc(C(C)NS(=O)(=O)c3ccc(NC(C)=O)cc3)n2)cc1 (stereo not drawn) — higher, 37.7%
- Cc1cc(C)cc(NC(=O)C2CCCN(S(=O)(=O)c3ccc4[nH]c(=O)ccc4c3)C2)c1 (stereo not drawn) — lower, -31.2%
- CSc1nc2sc3c(c2c(=O)[nH]1)CCc1ccccc1-3 — lower, -60.4%
- CCCSc1nc2sc3c(c2c(=O)n1-c1ccc(OC)cc1)CCN(C)C3 — higher, -3.28%
- Cn1c(CCN2CCCC2)nc2cc(NS(=O)(=O)c3ccccc3)ccc21 — lower, -26.1%
- CN(CCC1CCOCC1)C(=O)CC1C(=O)NCCN1Cc1cccc(F)c1 (stereo not drawn) — higher, 5.46%
- CCCCC(CC)CNCc1cccn1CCN1CCOCC1 (stereo not drawn) — higher, -0.924%
- COc1ccc(CCNC(=O)C2CCCN2C(=O)Nc2ccccc2)cc1OC (stereo not drawn) — lower, -13.3%
- C/C(=N\NC(=O)c1cc(-c2ccc(O)cc2)nc2ccccc12)c1cccnc1 — lower, -37.7%
- Cc1cccc(N2C(=O)c3ccc(C(=O)Nc4cccc(C(=O)O)c4)cc3C2=O)c1 — higher, 1.44%
- O=C(O)c1ccc2c(c1)C(=O)N(c1ccc(/C=C/C(=O)c3ccccc3)cc1)C2=O — lower, -43.4%
- Cc1cc(OCC(=O)NCC(O)c2ccccc2)c2c(C)c(C)c(=O)oc2c1 (stereo not drawn) — higher, 29.2%
- O=C(O)CCCCCCCCc1cn(CN2C(=O)c3ccccc3C2=O)nn1 — lower, -39.7%
- CC1CCN(C(=O)/C(=C\c2ccccc2)NC(=O)c2ccccc2)CC1 — higher, -6.2%
- CC1CCN(C(=O)c2ccccc2NC(=O)Cc2ccccc2)CC1 — higher, 18.3%
- COc1ccc(NC(=O)C(C)N2c3cccc4cccc(c34)S2(=O)=O)c(OC)c1 (stereo not drawn) — higher, 16.9%
- COc1ccc(COC(=O)c2ccc(Cl)c(S(=O)(=O)N3CCOCC3)c2)cc1F — lower, -12.6%
- CC(C)(C)OC(=O)N1CCC(C(=O)NNC(=O)c2ccc(Cl)cc2Cl)CC1 — higher, -7.57%
- O=C(CN1CCC(O)(c2cccc(C(F)(F)F)c2)CC1)NCCc1ccccc1 — higher, 0.0393%
- O=C(CCc1nnc(Cc2ccc3c(c2)OCO3)o1)NCCc1ccccc1Cl — higher, 8.86%

For `c1c2c(cc3sc(N4CCCCC4)nc13)OCCO2`, the Potency was 794 nM (active).
For `CCN(CC(=O)NC(=O)NCc1ccccc1)Cc1nc2ccccc2c(=O)[nH]1`, the Potency was 355 nM (active).
With `CCN(CC(=O)Nc1cccc(S(N)(=O)=O)c1)Cc1nc2ccccc2c(=O)[nH]1` the Potency was 2820 nM (active).
`CCN(CC(=O)Nc1ccc(Cl)c(S(=O)(=O)N(C)C)c1)Cc1nc2ccccc2c(=O)[nH]1` was tested, and the Potency was 12600 nM (active).
In the case of `O=C(c1ccco1)N(Cc1nc2ccccc2c(=O)[nH]1)C1CCCC1`, the Potency is reported as 1580 nM (active).
For `Cc1cc(C)c([N+](=O)[O-])cc1-c1ccc(/C=N/NC(=O)c2nonc2N)o1`, the Potency was 11200 nM (active).
In the case of `Clc1cccc(CN2COc3c(cc(Cl)c4cccnc34)C2)c1`, the Potency is reported as 562 nM (active).
In the case of `Cc1nn2c(NCCN(C)C)c3c(nc2c1-c1ccccc1)CCC3`, the Potency is reported as 141 nM (active).
In the case of `COc1ccc(-n2c(=S)[nH]c3sc4c(c3c2=O)CCc2ccccc2-4)cc1`, the Potency is reported as 447 nM (active).
With `O=C(O)c1ccc2c(c1)C(=O)N(NC(=O)c1ccc(O)cc1)C2=O` the Potency was 11200 nM (active).
`CC1CCN(C(=S)NC(=O)c2ccccc2Br)CC1` was tested, and the Potency was 562 nM (active).

In the case of `CCCc1nc(SCC(=O)Nc2ccc(S(=O)(=O)N(C)C)cc2)c2ccccc2n1`, the activity change, negative = inhibition is reported as 7.51% [at 10 µM].

Source: PubChem BioAssay AID2551 (National Center for Advancing Translational Sciences (NCATS), 2010)
